This is a sample that favours compounds with a hit; in the whole collection about 2.4% have one here.
D2 PAM-1 – D2 dopamine receptor (human) potentiation. P14416. potentiation, % at 10 µM. HEK293 T-REx D2, calcium flux, EC20 dopamine potentiation. actives 0.34% (n = 340,000);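 active = potentiation over 3 SD above the plate norm, cut at about 30% in these data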; note: 0% is about no effect
Target sequence (P14416 whole entry, looked up): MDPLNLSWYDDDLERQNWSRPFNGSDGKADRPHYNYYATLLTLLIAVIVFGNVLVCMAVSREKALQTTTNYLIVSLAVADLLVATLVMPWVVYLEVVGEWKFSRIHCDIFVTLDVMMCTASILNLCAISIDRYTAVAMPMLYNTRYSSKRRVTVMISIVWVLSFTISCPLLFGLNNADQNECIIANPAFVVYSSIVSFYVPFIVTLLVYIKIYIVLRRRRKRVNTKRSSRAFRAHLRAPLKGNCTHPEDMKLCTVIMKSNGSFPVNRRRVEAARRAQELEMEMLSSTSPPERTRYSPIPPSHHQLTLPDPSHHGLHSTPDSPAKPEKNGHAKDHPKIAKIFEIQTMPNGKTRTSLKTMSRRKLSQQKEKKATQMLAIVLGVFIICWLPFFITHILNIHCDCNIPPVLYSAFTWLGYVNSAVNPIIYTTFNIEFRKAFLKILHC
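Potentiation of an EC20 dopamine calcium response measured kinetically over 180 s, after a preceding 180 s compound-only read flagging agonists. Cells: inducible Hek293 Trex D2 line, 4000/well, cultured overnight at 30 C before dye loading.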
D2 PAM-2 – positive allosteric modulators of human D2 dopamine receptor. actives 0.23% (n = 360,000). DiscoveRx D2 beta-arrestin cells, luminescence, 90 min; 100% = 57 uM dopamine signal. potentiation, % (concentration not given with the values). AID 624464; in the data active = potentiation above about 50%
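D2 cells co-treated with compound plus 50 nM dopamine (EC20) for 90 min at 37 deg C to detect potentiation. Beta-arrestin recruitment was read as enzyme-fragment luminescence after 1 h at ambient temperature. Full response was set by 57 uM dopamine.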
D2 antag – antagonizes the human D2 dopamine receptor; P14416; HEK293 TREx D2 cells, calcium flux, dopamine EC80; inhibition, % at 10 µM; actives 2% (n = 340,000); AID 485344; in the data active = inhibition above about 30%; inactive = below that, where a call was filed; note: 0% is about no effect
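Cells plated overnight at 30 C with tetracycline; no-wash calcium dye, 30–90 min RT; 10 s baseline; compound pinned; 180 s read; EC80 dopamine added; another 180 s read.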
D2 ag-1 – D2 dopamine receptor (human) agonism | P14416 | HEK293 T-REx D2 cells, calcium flux agonist mode | activation, % at 2 µM | actives 0.53% (n = 340,000);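 active = activation over 3 SD above normal in the single-dose calcium agonist read, cut at about 30% in these data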; note: 0% is about no effect
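HEK293 Trex D2 cells, tetracycline-induced, o/n 30 C 5% CO2; no-wash Ca dye, RT 30–90 min; 10-cycle baseline, 23 nl cpd added, kinetic Ca read 180 s; agonist hits = positive Ca response.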
D2 ag-2 – agonists of human D2 dopamine receptor (beta-arrestin). P14416. DiscoveRx PathHunter D2 beta-arrestin, luminescence, 90 min; 100% = 57 uM dopamine signal. activation, % (test concentration not listed). actives 0.084% (n = 360,000). AID 624465; in the data active = activation above about 40%
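Agonist mode: compounds alone added to overnight-plated D2 PathHunter cells for 90 min at 37 C, with 57 uM final dopamine (EC100) defining full response. Beta-arrestin recruitment detected by chemiluminescent reagent, read after 1 h at ambient temperature.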
Active calls of the source: *; ? = inconclusive; . = not tested or not shown.

SMILES	D2 PAM-1	D2 PAM-2	D2 antag	D2 ag-1	D2 ag-2
Cc1c(NS(=O)(=O)c2ccccc2)cc(Cl)c(O)c1C	.	62*	-6	3	?
Cc1nc2cc(C(=O)O)ccc2n1-c1ccc(C(C)C)cc1	-4	.	.	0	.
COc1ccc(C(=O)O/N=C(\N)c2ccccc2)cc1OC	5	?	-6	1	10
CN(C)CC/C=C1\c2ccccc2COc2ccccc21	-25	-34	51*	1	-5
CC(=O)Nc1ccc(Oc2sc(C(=O)c3ccccc3)c(N)c2C#N)cc1	-5	-10	31*	0	-3
O=C(CCCN1CCC(O)(c2cccc(C(F)(F)F)c2)CC1)c1ccc(F)cc1	17	-34	9	1	-4
Cc1ccc(NC(=O)c2oc3ccc(S(=O)(=O)N(C)C4CCCCC4)cc3c2C)cc1Cl	-1	.	.	0	.
CCN1CCCC1CNC(=O)c1[nH]c2ccc(OC)cc2c1C (configuration not stated)	-35	-22	40*	.	-5
CC1=C(C(=O)OCc2ccc(C)cc2)C(c2ccccc2C(F)(F)F)CC(=O)N1 (configuration not stated)	7	.	.	0	.
Cc1nc(-c2ccc(Cl)cc2)sc1C1(C)CC(c2cccc(Cl)c2)=NO1 (configuration not stated)	-9	2	0	0	0
COc1ccccc1-c1cc(C(=O)N/N=C/c2cccs2)c2ccccc2n1	-23	-32	72*	-1	-1
CCc1ccccc1NC(=O)NC1CCCCC1	.	-28	.	.	-2
COCCNC(=O)C1(C)CCN(C(=O)COc2ccc(Cl)cc2Cl)C1 (configuration not stated)	.	-1	.	.	-5
CCCS(=O)(=O)N1CCCC(C(=O)NCCCN2CCN(c3ccccc3F)CC2)C1 (configuration not stated)	-19	-19	38*	69*	14
O=C(Cc1c(F)cccc1Cl)NC1CCN(Cc2ccccc2)CC1	.	-52	.	.	-7
CCOC(=O)c1oc2ccc(S(=O)(=O)n3nc(-c4ccc(Br)cc4)cc3N)cc2c1C	12	.	.	0	.
CCOC(=O)Nc1sc(C(=O)N(CC)CC)c(C)c1C(=O)OCC	45*	-11	-11	1	-6
O=C(NCC(c1ccco1)N1CCCC1)c1cn(-c2ccccc2)nc1-c1ccc(F)cc1 (configuration not stated)	-22	-49	76*	-1	-4
COC(=O)C(NC(=O)CCc1c(C)nc2c(-c3ccccc3)c(C)nn2c1C)C(C)C (configuration not stated)	4	.	.	1	.
O=C(CN1C(=O)C2C3C=CC(C3)C2C1=O)N1CC(=O)N(CCc2ccccc2)C(=O)C1 (configuration not stated)	10	21	-6	0	0
O=S1(=O)c2ccccc2N(Cc2cccc(Cl)c2)c2ccccc21	1	.	.	-1	.
COc1cc(CN2CCCCCC2)cc(OC)c1O	2	-4	9	0	5
N#Cc1cc2ccc(N3CCOCC3)cc2cc1C#N	13	69*	13	0	13
CCOC(=O)c1sc(C)c2c(=O)n(Cc3ccc(Cl)cc3)c(C)nc12	29	28	38*	0	-1
O=C(CC12CC3CC(CC(Br)(C3)C1)C2)NC1CCCC1	7	-3	34*	1	0
SMILES	D2 PAM-1	D2 PAM-2	D2 antag	D2 ag-1	D2 ag-2
CS(=O)(=O)N1CCc2cc(C(=O)N3CCCCC3)ccc21	-5	-4	4	0	2
COc1ccc(C(=O)NC(=S)Nc2ccc(N3CCCC3)cc2)cc1	.	-2	.	.	6
O=C(Cc1ccccc1)Nc1ccc2c(c1)C(=O)N(CC1CCCO1)C2=O (configuration not stated)	9	1	3	1	-2
CC(Cc1ccc(Cl)cc1)N1CCC(n2nccc2NC(=O)C2CCCC2)CC1 (configuration not stated)	-14	-7	31*	1	-1
CN(C)S(=O)(=O)c1ccc(-c2csc(N/N=C/c3ccc(O)cc3)n2)cc1	1	57*	-8	0	?
Cc1ccc(C)c2[nH]c(=O)c(CN(Cc3cccs3)C(=S)NCc3ccco3)cc12	6	-8	53*	2	0
COC(=O)CCC(=O)OC1(C)C(=O)C=C2C=C(C3CC3)N(CC(C)C)C=C2C1=O (configuration not stated)	-2	.	32*	0	.
Cc1ccc(C(=O)CC2(O)C(=O)N(CCc3ccccc3)c3ccc(Cl)cc32)cc1 (configuration not stated)	1	.	.	-2	.
COc1ccccc1C/C(N)=N/OC(=O)c1cccc([N+](=O)[O-])c1C	-1	136*	5	-1	?
CC(=O)Nc1nc(N)n(-c2ccccc2)n1	-13	-1	8	0	-2
Cc1csc(SCC(=O)Nc2ccc(C)c(F)c2)n1	-23	-17	37*	-1	-3
COc1ccc(C(c2nnnn2C2CCCC2)N2CCc3ccccc3C2)cc1OC (configuration not stated)	9	-8	26	0	-4
OCc1cn(-c2ccccc2)nc1-c1cc2ccccc2o1	4	-6	45*	-1	-3
CC(C)NS(=O)(=O)c1ccc(OCC(N)=O)c(Cl)c1	6	-11	34*	0	-1
CC(NC(=O)CN(C)CC(=O)Nc1ccccc1Br)c1ccccc1 (configuration not stated)	15	-3	11	-1	-2
Cc1ccc(C2=NN(C(=O)CSc3nnnn3C)C(c3ccco3)C2)cc1 (configuration not stated)	4	-5	43*	0	-3
COC(=O)c1c(NC(=O)CCCOc2ccc(C(C)(C)C)cc2)sc2c1C(C(=O)OC)CC2 (configuration not stated)	.	.	.	-2	.
O=C(c1cnn(-c2cccc(F)c2)c1-n1cccc1)N1CCN(c2ccccc2F)CC1	6	.	.	0	.
COc1ccccc1N1CCN(CCN(C(=O)C2CCCCC2)c2ccccn2)CC1	-19	-37	70*	0	-3
COc1ccccc1C(=O)NC1CCCc2ccccc21 (configuration not stated)	2	-5	8	2	2
CCc1ccc(S(=O)(=O)Nc2ccc(N3CCN(C)CC3)cc2)cc1	-20	-23	75*	1	1
Cc1oc2cc3oc(=O)c(CC(=O)NCc4ccccc4)c(C)c3cc2c1C	0	.	.	0	.
CCCS(=O)(=O)N1CCC(C(=O)NCCCN2CCC(Cc3ccccc3)CC2)CC1	-3	-22	33*	1	-2
CCOC(=O)C1(Cc2ccccc2C(F)(F)F)CCN(C2CCC2)CC1	-18	-31	32*	-2	-5
COc1cc(CNC(=O)c2cnc3c(-c4cccc(C)c4)c(C)nn3c2C)cc(OC)c1OC	-13	.	.	1	.
